Measurements from PubChem BioAssay (NCATS).
Results filed as inconclusive are left out. Activity calls are given as the source filed them. Unless noted, the call rests on the fitted dose curve; in most records, active means well fitted curve in the direction sought with a large enough effect; inconclusive means small, poorly fitted or top-dose-only effect, or another doubt; inactive means no such curve, though single readings can be large; an effect the other way counts as inactive or inconclusive.

Tests used:
[1] = target: Rap guanine nucleotide exchange factor 3 (Homo sapiens) (UniProt O95398); assay: Confirmatory qHTS for antagonist of cAMP-regulated guanine nucleotide exchange factor 3 (EPAC1) (AID 1645880); details: EPAC1 Rap1B-BODIPY-GDP exchange, fluorescence; activity, negative = inhibition: at 115 µM (top of the series); further: nearly all actives have a fitted effect of over 55% in size; further: potency means the concentration at half of the fitted maximal effect;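 on activity, negative = inhibition: plate controls were DMSO only for no effect and full effect of the ATA control for full effect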
In short: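 Released BODIPY-GDP fluoresces less than Rap1-bound BODIPY-GDP; the signal is followed at 480/540 nm at 5-min intervals over 30 min, after 5 min at room temperature. Reactions contain 100 nM EPAC1, 250 nM RAP1B-BODIPY-GDP and 50 uM GDP; results are normalized to ATA and DMSO.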

[2] = target: Rap guanine nucleotide exchange factor 3 (Homo sapiens) (UniProt O95398); assay: Confirmatory qHTS for agonist of cAMP-regulated guanine nucleotide exchange factor 3 (EPAC1) (AID 1645881); further: nearly all actives have a fitted effect of over 75% in size; further: potency means the concentration at half of the fitted maximal effect;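 on activation: EPAC1 catalysed release of BODIPY-GDP from Rap1B seen as fluorescence loss; 100% = effect of cAMP agonist control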
[3] = target: Rap guanine nucleotide exchange factor 4 (Homo sapiens) (UniProt Q8WZA2); assay: Confirmatory qHTS for agonist of cAMP-regulated guanine nucleotide exchange factor 4 (EPAC2) (AID 1645884);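 further: nucleotide exchange releases bodipy-GDP from Rap1 and this lowers its fluorescence; on the % scale 0 is the no-effect control and ±100 the full control effect; nearly all actives have a fitted effect of over 65% in size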
[4] = target: Rap guanine nucleotide exchange factor 3 (Homo sapiens) (UniProt O95398); assay: Counterscreen qHTS for agonist of cAMP-regulated guanine nucleotide exchange factor 3 (EPAC1) (AID 1645889); further: % of control where 0% means no effect; nearly all actives have a fitted effect of over 40% in size
In short: (§1)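 Measured: fluorescence of BODIPY-GDP bound to Rap1B, which falls as exchange proceeds. Conditions include 50 uM competing GDP, 5 and 30 min reads, and a later cAMP challenge for antagonist detection.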

[5] = AP1 Signaling Pathway (AID 357; active means well fitted curve in either direction with a large enough effect, not every such curve was filed as active;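 further: ME-180 reporter cells stimulated with EGF at its EC50 level; on the % scale 0 is the no-effect control and ±100 the full control effect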); details: ME-180 (cervical carcinoma) AP-1-bla reporter, EGF-induced, beta-lactamase ratio, 5 h; at 7.69 µM (top of the series) unless noted
In short: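 Modulation of EGF-driven AP-1 transcription was assessed with a beta-lactamase reporter in ME-180 cells. Compound and EC50 EGF were co-incubated 5 hours at 37 °C before 2.5-hour CCF4 loading at room temperature and dual-emission reading.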

[6] = NFAT Signaling Pathway (AID 444; active means well fitted curve in either direction with a large enough effect, not every such curve was filed as active;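 further: carbachol stimulus at about its EC50 of 1 µM final; on the % scale 0 is the no-effect control and ±100 the full control effect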); details: Jurkat NFAT-bla M1, carbachol, beta-lactamase ratio, 5 h; at 7.69 µM (top of the series) unless noted
In short: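 Jurkat cells carrying an NFAT-driven β-lactamase reporter and co-transfected muscarinic M1 receptor were treated with compound plus carbachol (1 uM final, an EC50 level) for 5 h at 37 °C. CCF4 loading followed for 1 h at RT; 460/530 nm ratio gave %activity.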

[7] = Stat Signaling Pathway (AID 446; active means well fitted curve in either direction with a large enough effect, not every such curve was filed as active;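 further: ME-180 cervical cancer cells given 40 pM IL-6 alongside compound; SIE-controlled beta-lactamase reporter measured as 460/530 nm FRET emission ratio; on the % scale 0 is the no-effect control and ±100 the full control effect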)
In short: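 Normalization used AC90 stimulation (300 pM IL-6) and AC90 inhibition (125 nM pan-JAK inhibitor at 40 pM IL-6). The underlying signal is SIE-driven beta-lactamase in ME-180 cells after 5 h IL-6 exposure with compound.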

[8] = target: Glucocorticoid receptor (Homo sapiens) (UniProt P04150); assay: GR-GFP Redistribution (AID 450;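 active means compounds whose dose series gives a full or clear partial fitted curve of increased nuclear translocation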; further: potency means the concentration at half of the fitted maximal effect); details: U2OS GR-GFP nuclear translocation, laser cytometry, 2 h
[9] = target: Rap guanine nucleotide exchange factor 3 (Homo sapiens) (UniProt O95398); assay: Counterscreen qHTS for antagonist of cAMP-regulated guanine nucleotide exchange factor 3 (EPAC1) (AID 1645888); further: % of control where 0% means no effect
In short: as §1

[10] = qHTS for Inhibitors of Ubiquitin-specific Protease USP2a Using CHOP2 as the Reporter: K633 Counterscreen (AID 652168); further: % of control where 0% means no effect
In short: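 Detection-system control: fluorescence of K48-linked DiUb-4IQF substrate (100 nM as added) tracked over time, Ex 525/Em 598, with pinned compounds and no enzyme, in pH 8 Tris buffer containing beta-mercaptoethanol and 0.05% Chaps.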

[11] = qHTS for Inhibitors of Ubiquitin-specific Protease USP2a Using CHOP2 as the Reporter: Cytotox Assay (AID 652170);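 further: HCT116 human colon cancer cells at 600 per well; plate controls were DMSO-treated cells for no effect and wells without cells for full effect; nearly all actives have a fitted effect of over 70% in size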
In short: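 Cytotoxicity read as ATP luminescence (CellTiter-Glo) after 72 hr compound treatment at 37 deg C. Cells: HCT116, 600/well in DMEM plus 10% FBS. Normalization between DMSO-treated cells and cell-free wells.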

[12] = target: Ubiquitin carboxyl-terminal hydrolase 2 (Homo sapiens) (UniProt O75604); assay: qHTS for Inhibitors of Ubiquitin-specific Protease USP2a Using CHOP2 as the Reporter: K484 Substrate (AID 652173); details: USP2 cleavage of DiUb K48 IQF substrate, fluorescence;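 further: cleavage of internally quenched K48 di-ubiquitin substrate measured as rising fluorescence over time; potency means the concentration at half of the fitted maximal effect; nearly all actives have a fitted effect of over 70% in size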
In short: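 Kinetic fluorescence (Ex 525/Em 598) tracked cleavage of an internally quenched K48 di-ubiquitin substrate, added as a 100 nM solution. The enzyme was added as a 5 nM USP2 solution before compound pinning, with no-enzyme controls. Buffer: Tris pH 8, beta-mercaptoethanol, CHAPS.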

[13] = target: Rap guanine nucleotide exchange factor 4 (Homo sapiens) (UniProt Q8WZA2); assay: Confirmatory qHTS for antagonist of cAMP-regulated guanine nucleotide exchange factor 4 (EPAC2) (AID 1645885); further: nearly all actives have a fitted effect of over 25% in size; further: potency means the concentration at half of the fitted maximal effect; on activity change, negative = inhibition: on the % scale 0 is the no-effect control and ±100 the full control effect
[14] = target: Tumor susceptibility gene 101 protein (Homo sapiens) (UniProt Q99816); assay: qHTS Assay for Iinhibitors of HIV-1 Budding by Blocking the Interaction of PTAP/TSG101: Hit Validation (AID 651600); further: potency means the concentration at half of the fitted maximal effect; nearly all actives have a fitted effect of over 70% in size
In short: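 Displacement of a FITC-labeled PTAP-motif peptide (50 nM) from the Tsg101 binding domain (10 uM) was monitored by fluorescence polarization after a 20 min room-temperature incubation.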

[15] = target: Cytochrome P450 3A4 (Homo sapiens) (UniProt P08684); assay: qHTS Assay for Activators of Cytochrome P450 3A4 (AID 885); further: nearly all actives have a fitted effect of over 65% in size
In short: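 Human CYP3A4 dealkylates Luciferin-PPXE to luciferin, which luciferase detection converts to light. Substrate was at its KM (25uM), buffer 200mM KPO4, reaction 60 min at RT.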

[16] = target: DNA dC->dU-editing enzyme APOBEC-3G (Homo sapiens) (UniProt Q9HC16); assay: qHTS for inhibitors of Vif-A3G interactions: Validation (AID 588379); further: 0% is about no effect
In short: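 Yellow fluorescence (Ex 488, Em 500-530) of Vif-coexpressing HeLa A3G-eYFP cells, scanned by Acumen cytometer, reports blocked A3G degradation. Cells plated at 700/well overnight at 37 deg C before compound addition, then a further overnight compound incubation at 37 deg C.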

Chain of Rap guanine nucleotide exchange factor 4 (Homo sapiens) (Q8WZA2 whole entry, looked up): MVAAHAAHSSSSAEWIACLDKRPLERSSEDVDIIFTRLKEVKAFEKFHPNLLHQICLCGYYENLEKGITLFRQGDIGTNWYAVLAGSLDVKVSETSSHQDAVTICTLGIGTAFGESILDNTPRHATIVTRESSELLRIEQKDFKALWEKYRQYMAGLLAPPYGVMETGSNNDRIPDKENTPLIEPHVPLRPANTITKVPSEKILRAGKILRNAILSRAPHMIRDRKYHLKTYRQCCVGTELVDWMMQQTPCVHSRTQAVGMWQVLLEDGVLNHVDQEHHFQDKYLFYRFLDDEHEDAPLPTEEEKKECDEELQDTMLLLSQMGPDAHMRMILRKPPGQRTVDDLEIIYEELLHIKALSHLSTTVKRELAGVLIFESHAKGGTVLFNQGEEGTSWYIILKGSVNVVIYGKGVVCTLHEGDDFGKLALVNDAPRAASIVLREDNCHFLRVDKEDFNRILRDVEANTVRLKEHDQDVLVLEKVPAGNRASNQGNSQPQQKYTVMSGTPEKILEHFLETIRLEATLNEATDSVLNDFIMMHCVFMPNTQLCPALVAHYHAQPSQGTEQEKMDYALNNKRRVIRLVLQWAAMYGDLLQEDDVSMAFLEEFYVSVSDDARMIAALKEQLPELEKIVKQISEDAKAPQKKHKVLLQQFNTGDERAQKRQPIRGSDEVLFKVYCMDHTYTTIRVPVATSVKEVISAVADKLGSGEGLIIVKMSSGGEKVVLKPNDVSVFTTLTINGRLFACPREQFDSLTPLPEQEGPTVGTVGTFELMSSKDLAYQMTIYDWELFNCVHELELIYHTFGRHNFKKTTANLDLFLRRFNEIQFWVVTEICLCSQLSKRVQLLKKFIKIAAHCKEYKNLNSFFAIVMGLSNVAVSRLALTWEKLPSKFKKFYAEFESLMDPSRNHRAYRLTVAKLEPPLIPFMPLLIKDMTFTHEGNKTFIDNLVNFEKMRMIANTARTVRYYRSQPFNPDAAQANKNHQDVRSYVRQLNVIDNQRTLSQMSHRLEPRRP
Chain of Rap guanine nucleotide exchange factor 3 (Homo sapiens) (O95398 whole entry, looked up): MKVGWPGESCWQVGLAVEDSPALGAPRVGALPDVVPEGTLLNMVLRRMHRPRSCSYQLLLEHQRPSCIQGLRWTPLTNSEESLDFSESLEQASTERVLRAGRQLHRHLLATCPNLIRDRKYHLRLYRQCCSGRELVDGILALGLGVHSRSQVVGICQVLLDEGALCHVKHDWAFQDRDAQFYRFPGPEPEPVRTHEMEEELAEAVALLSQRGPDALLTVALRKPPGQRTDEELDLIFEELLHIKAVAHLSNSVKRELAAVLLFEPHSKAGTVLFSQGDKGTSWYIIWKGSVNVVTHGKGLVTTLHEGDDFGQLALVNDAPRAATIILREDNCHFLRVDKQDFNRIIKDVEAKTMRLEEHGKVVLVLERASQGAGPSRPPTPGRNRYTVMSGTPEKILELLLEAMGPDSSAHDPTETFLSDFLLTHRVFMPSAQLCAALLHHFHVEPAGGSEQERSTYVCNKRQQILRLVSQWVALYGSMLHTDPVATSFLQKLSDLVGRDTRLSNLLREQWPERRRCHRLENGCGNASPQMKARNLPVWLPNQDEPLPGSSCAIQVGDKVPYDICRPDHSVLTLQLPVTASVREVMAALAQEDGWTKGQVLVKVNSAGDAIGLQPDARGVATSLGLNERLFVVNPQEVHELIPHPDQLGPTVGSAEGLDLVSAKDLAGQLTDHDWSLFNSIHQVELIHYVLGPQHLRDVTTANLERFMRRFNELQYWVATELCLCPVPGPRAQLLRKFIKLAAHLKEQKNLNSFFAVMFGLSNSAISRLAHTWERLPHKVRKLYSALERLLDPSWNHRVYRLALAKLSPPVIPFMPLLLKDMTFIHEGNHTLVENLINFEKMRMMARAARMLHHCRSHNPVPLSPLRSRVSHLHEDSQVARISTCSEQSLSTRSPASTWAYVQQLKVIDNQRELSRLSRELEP
Chain of Glucocorticoid receptor (Homo sapiens) (P04150 whole entry, looked up): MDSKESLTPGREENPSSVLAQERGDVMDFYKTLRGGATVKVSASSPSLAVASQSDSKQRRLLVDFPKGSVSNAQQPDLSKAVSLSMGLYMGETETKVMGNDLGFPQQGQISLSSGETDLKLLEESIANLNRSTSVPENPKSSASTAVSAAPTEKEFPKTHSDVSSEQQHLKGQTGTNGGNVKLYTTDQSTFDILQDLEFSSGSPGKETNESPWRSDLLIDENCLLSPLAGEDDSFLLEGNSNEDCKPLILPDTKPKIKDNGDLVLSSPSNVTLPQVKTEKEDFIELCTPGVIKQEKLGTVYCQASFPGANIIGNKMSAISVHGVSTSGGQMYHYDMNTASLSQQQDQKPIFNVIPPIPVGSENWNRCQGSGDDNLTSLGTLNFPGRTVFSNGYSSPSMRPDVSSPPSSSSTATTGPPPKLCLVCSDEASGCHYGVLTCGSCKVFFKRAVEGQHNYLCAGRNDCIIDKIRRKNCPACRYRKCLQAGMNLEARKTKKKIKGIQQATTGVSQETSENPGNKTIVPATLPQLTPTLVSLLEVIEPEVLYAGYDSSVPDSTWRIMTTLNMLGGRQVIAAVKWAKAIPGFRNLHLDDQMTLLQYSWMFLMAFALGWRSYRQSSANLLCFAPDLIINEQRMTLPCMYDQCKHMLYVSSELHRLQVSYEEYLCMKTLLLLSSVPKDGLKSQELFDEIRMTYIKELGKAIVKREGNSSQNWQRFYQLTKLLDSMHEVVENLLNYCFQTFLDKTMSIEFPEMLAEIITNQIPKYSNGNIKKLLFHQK
Chain of Tumor susceptibility gene 101 protein (Homo sapiens) (Q99816 whole entry, looked up, the tested form may be a part): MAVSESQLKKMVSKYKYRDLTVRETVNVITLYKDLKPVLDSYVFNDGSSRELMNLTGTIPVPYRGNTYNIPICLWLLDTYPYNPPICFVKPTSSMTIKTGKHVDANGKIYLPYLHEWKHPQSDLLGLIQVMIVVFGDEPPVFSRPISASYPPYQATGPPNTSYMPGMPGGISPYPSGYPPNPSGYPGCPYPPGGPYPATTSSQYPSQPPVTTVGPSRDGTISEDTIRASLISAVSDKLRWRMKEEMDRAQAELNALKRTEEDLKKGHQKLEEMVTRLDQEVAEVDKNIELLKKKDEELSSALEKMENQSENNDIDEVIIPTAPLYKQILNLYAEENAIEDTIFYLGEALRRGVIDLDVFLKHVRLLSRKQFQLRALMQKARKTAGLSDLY
Chain of Ubiquitin carboxyl-terminal hydrolase 2 (Homo sapiens) (O75604 whole entry, looked up): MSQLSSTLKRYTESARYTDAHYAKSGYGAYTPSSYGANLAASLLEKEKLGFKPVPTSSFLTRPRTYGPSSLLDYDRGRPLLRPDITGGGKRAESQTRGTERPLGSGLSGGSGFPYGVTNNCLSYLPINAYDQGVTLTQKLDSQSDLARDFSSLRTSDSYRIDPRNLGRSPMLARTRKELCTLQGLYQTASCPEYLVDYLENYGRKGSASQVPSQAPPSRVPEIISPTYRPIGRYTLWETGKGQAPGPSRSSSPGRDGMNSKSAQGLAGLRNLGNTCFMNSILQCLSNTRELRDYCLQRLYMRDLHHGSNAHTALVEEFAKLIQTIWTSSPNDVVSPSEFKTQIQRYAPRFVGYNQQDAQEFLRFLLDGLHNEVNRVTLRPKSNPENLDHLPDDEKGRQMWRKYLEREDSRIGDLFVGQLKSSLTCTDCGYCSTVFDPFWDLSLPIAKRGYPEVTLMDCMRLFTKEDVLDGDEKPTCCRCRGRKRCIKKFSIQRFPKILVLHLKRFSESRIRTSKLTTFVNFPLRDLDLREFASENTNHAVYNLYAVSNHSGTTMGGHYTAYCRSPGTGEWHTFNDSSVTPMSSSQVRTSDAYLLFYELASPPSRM
Chain of Cytochrome P450 3A4 (Homo sapiens) (P08684 whole entry, looked up): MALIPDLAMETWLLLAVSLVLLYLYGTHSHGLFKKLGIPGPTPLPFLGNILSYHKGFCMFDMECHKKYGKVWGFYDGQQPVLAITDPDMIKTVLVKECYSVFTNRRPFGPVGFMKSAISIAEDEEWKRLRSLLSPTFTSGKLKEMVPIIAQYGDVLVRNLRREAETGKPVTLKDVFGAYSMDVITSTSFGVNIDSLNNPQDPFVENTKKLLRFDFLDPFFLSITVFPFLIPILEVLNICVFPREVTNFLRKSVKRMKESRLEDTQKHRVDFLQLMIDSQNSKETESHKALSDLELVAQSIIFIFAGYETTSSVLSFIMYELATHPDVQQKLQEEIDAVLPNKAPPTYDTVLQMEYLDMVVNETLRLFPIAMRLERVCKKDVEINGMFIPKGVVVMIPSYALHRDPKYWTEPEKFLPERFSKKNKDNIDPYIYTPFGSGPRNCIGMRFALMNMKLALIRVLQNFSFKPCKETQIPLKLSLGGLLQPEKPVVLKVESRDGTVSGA
Chain of DNA dC->dU-editing enzyme APOBEC-3G (Homo sapiens) (Q9HC16 whole entry, looked up): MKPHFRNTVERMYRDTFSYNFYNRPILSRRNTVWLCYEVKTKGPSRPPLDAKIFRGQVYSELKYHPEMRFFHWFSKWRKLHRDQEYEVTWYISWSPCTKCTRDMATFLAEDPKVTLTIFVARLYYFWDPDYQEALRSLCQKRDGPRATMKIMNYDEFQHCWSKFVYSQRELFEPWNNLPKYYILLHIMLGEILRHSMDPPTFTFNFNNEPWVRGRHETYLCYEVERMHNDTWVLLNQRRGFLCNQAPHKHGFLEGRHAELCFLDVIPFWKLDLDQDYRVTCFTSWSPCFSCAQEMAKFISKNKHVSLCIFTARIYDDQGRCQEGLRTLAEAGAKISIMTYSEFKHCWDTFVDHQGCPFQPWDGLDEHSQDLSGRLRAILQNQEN

COC(=O)/N=C(/Cc1ccc(OC)cc1)c1ccc(OC)cc1
inactive: Potency [1] | Potency [2] | Potency [3] | Potency [4]

C[C@@H]1CN([C@@H](C)CO)C(=O)Cc2cc(NC(=O)C3CCCCC3)ccc2O[C@H]1CN(C)S(=O)(=O)c1ccccc1
inactive: Potency [1] | Potency [2] | Potency [3] | Potency [4]

O=C(/C=N/O)NCCCN1CCOCC1
inactive: activity change, negative = inhibition [5] -1.51% [at 17.2 µM] | activity change, negative = inhibition [6] 14.3% [at 17.2 µM] | outcome [7] | Potency [8] > 20.6 µM | Potency [1] | Potency [2] | Potency [3] | Potency [9]

COC(=O)c1cc(C(=O)OC)n(Cc2ccc(F)cc2)c1C
inactive: Potency [1] | Potency [2] | Potency [3] | Potency [4]

Cc1ccc(C(=O)C=Cc2ccc3c(c2)OCO3)c(C)c1
inactive: Potency [1] | Potency [2] | activation [3] -0.688% [at 17.1 µM, percent relative to cAMP agonist control] | activation [4] 12.3% [at 30.8 µM]

COc1cc(Br)cc(C(=O)N2CCc3ccccc32)c1OC
inactive: Potency [1] | Potency [2] | Potency [3] | Potency [4]

CC(C)(C)NC(=O)C(c1ccc(C(F)(F)F)cc1)n1c(=O)c(-c2ccco2)nc2ccccc21 (stereo not drawn)
inactive: Potency [2] | Potency [3] | Potency [4]
active: Potency [1] 75.7 µM

COc1ccc(NS(=O)(=O)c2cc(N)ccc2N2CCCCC2)cc1
inactive: Potency [1] | Potency [2] | Potency [3] | Potency [4]

Cc1cccc(Cn2c(C)nc3c(N)c(C)c(C)cc32)c1
inactive: Potency [1] | Potency [2] | Potency [3] | Potency [4]

Cc1cc(NS(=O)(=O)c2ccc(Nc3nc(-c4ccc(C)c(C)c4)cs3)cc2)no1
inactive: outcome [10] | outcome [11] | Potency [2] | Potency [3] | Potency [9]
active: Potency [12] 27.3 µM | Potency [1] 75.7 µM

Cc1nc2c(C(=O)NCCc3ccccc3)c[nH]n2c(=O)c1Cc1ccc(F)cc1Cl
inactive: Potency [2] | Potency [13] | Potency [9]
active: Potency [1] 84.9 µM

COc1ccc(NC(=O)CN(C)C(=O)c2cn(-c3ccccc3)nc2-c2cccnc2)cc1
inactive: Potency [1] | Potency [2] | Potency [13] | Potency [9]

COc1cccc(-c2nc(N3CCN(c4ccccc4)CC3)c3ccccc3n2)c1O
inactive: Potency [1] | Potency [2] | Potency [13] | Potency [9]

O=C1/C(=C\c2cccnc2)Sc2ccccc21
inactive: Potency [1] | Potency [2] | Potency [13] | Potency [9]

CN(C)c1ccc(/C=C/c2c3c(nc4ccccc24)CCCC3)cc1
inactive: Potency [1] | Potency [2] | Potency [13]

Cc1onc(-c2ccc3c(c2)OCO3)c1-c1ccc2[nH]ccc2c1
inactive: Potency [1] | Potency [2] | Potency [13]

C=Nc1ccc(/C=C/c2ccnc3ccccc23)cc1
inactive: Potency [1] | Potency [2] | Potency [13]

O=C(Nc1ccccc1N1CCCCC1)C1=COCCO1
inactive: Potency [1] | Potency [2] | Potency [13] | Potency [9]

Cc1cc(C)cc(NC(=O)c2sc3nc(-c4cc5ccccc5oc4=O)[nH]c(=O)c3c2C)c1
inactive: Potency [1] | Potency [2] | Potency [13] | Potency [9]

OC(c1ccc2ccccc2n1)c1c(Cl)cccc1Cl (stereo not drawn)
inactive: Potency [1] | Potency [2] | Potency [13] | Potency [9]

CCn1c2ccccc2c2cc(NC(=O)c3ccc(=O)oc3)ccc21
inactive: Potency [1] | outcome [13] inactive [at 12.7 µM] | Potency [9]
active: Potency [2] 112 µM

CCCCCCOC(=O)C(C#N)c1nc2ccccc2nc1N1CCCCC1 (stereo not drawn)
inactive: Potency [1] | Potency [2] | Potency [13]

Oc1ccc2ccccc2c1-c1sc(Nc2ccccc2)n[n+]1-c1ccc(F)cc1
active: Potency [14] 10.3 µM | Potency [1] 19 µM
inactive: Potency [2] | Potency [3] | Potency [4]

O=C(CCn1c(=O)oc2ccccc21)N(Cc1ccccc1)c1ccccc1
inactive: Potency [1] | Potency [2] | Potency [13]

Cc1cc2ccccn2c1C(=O)c1ccc(Cl)c([N+](=O)[O-])c1
inactive: Potency [1] | Potency [2] | Potency [13] | Potency [9]

CCCCN(CCCC)c1ccc(/C=C/c2ccnc3ccccc23)cc1
inactive: Potency [1] | Potency [2] | Potency [13]

COc1ccc2c(c1)Cc1sc(NC(=O)c3cccc(C)c3)nc1-2
active: Potency [1] 84.9 µM
inactive: Potency [2] | Potency [13] | Potency [9]

COc1ccc(C2OCC3(COC(C)=O)C(C)C=C(C)C2C3C)cc1 (stereo not drawn)
inactive: outcome [15] | outcome [16] | Potency [1] | Potency [2] | Potency [3]

CCc1ccc(CNC(=O)Cn2nc(C)n3c(cc4cc(C)ccc43)c2=O)cc1
inactive: Potency [1] | Potency [2] | outcome [13] inactive [at 12.7 µM] | Potency [9]

O=C(Nc1ccccc1OCc1ccccc1)c1ccccc1Br
inactive: Potency [1] | Potency [2] | Potency [9]
active: Potency [13] 1.51 µM
